# Experimental data as given in ChEMBL document CHEMBL4513216, “Probing the Open Global Health Chemical Diversity Library for Multistage-Active Starting Points for Next-Generation Antimalarials” (ACS Infect Dis, 2020).
# Out of some 68,000 compounds screened, about 2,700 (4%) showed an effect of 50% or more. Shown is part of a subset that was picked to be rich in strong results.
# Tested on: Plasmodium berghei
# Assay: Screen against P. berghei liver stage (PbLuc), transformed with Luciferase, at 2uM
# Type: functional, HepG2
# Settings: tested at 2 uM
row,Compound,INHIBITION [%]
1,CCc1oc(C(=O)NC(C)Cc2cnccn2)cc1CN1CCCC1 (stereo not given),12.11
2,C=C(C)COc1cccc(C(=O)N(CC)Cc2nc(COC)no2)c1,-18.57
3,CCN(Cc1nnnn1C1CC1)c1cc(C)ccc1C,55.43
4,CCOCCC1(CNC(=O)c2ccc(C)nc2)CCCC1,-9.5
5,Cn1nccc1-c1nc2c(cc1C(=O)O)CCN(CC1CC1)CC2,52.66
6,COCCN(CCOC)c1ncccc1Cl,67.7
7,CC(C)NC(=O)CN(C1CC1)C(C)C1CC1 (stereo not given),-26.26
8,COc1nn(C)cc1C(=O)NCC(OC)c1ccccc1C (stereo not given),24.09
9,CC(C)c1nn(C)c(N(C)C)c1CNCCC(=O)NC1CCCC1,-0.64
10,CC(C)OCCN1CCc2cncnc2C1,62.51
11,CC(C)N1CC[C@H](c2nc3ccc(C(F)(F)F)cc3[nH]2)C1,4
12,Cc1cc(C(=O)N2CCc3ncnc(-c4cnn(C)c4)c3CC2)c(C)o1,55.94
13,O=C(c1ccncc1F)N1CCc2onc(COc3cccnc3)c2C1,54.89
14,Cc1cc(C)cc(NC(=O)N(CCC#N)CCCN(C)C)c1,53.81
15,Cc1cc(C(=O)N2CCC(c3nccn3Cc3ccncc3)CC2)no1,17.75
16,Cc1cnc2c(c1NCc1cccnc1)c(=O)n(C)c(=O)n2C,63.23
17,COC(=O)c1ncccc1N1CCCCC1,-18.04
18,CNC1CCCN(Cc2noc(C3CC3)n2)C1 (stereo not given),8.91
19,CCc1nc(CC(=O)N2CCCCC2Cn2cccn2)cs1 (stereo not given),21.12
20,Fc1cnc(N2CCOC3(CCN(Cc4ccsc4)CC3)C2)nc1,-35.12
21,O=C(CCCc1nc(C2CC2)no1)N1CCCC(c2ccn[nH]2)C1 (stereo not given),41.84
22,CC(C(=O)N1CCC(Nc2cccnn2)CC1)n1cccn1 (stereo not given),9.17
23,CC[C@@]1(O)CCN(C(=O)CN(C)Cc2ccc(F)cc2)C[C@H]1O,25.06
24,O=S(=O)(c1ccc2c(c1)OCCO2)N1CCc2ccccc2C1,50.57
25,CN(CC1CCCCO1)S(=O)(=O)c1cccc(C(=O)N2CCOCC2)c1 (stereo not given),-40.47
26,OC(CNc1ccc(Cl)cn1)CN1CCOCC1 (stereo not given),12.58
27,CN(Cc1ccc([S+](C)[O-])cc1)c1ccc(Cl)cn1 (stereo not given),45.82

row,Compound,INHIBITION [%]
1,Cc1ccc2c(c1)c(Sc1ccccc1)c(CC(=O)O)n2C,-36.84
2,CN(Cc1c(F)cccc1Cl)C(=O)c1cnn(CCN2CCOCC2)c1,-9.03
3,COc1ccc2c(c1)CCCC2CC(=O)O (stereo not given),-36.72
4,Cc1cc(-c2cnc(N3CCCC(C)C3)nc2-c2cccnc2C)on1 (stereo not given),-39.75
5,CN(C)C(=O)NC1COC2(CCN(Cc3ccccc3)CC2)C1 (stereo not given),0.14
6,Cc1ccccc1C(CC(=O)NCC(N)=O)c1ccccc1 (stereo not given),57.59
7,Cn1cc(CN2CCC[C@]3(C[C@H](Oc4ncccc4F)CO3)C2)cn1,20.01
8,Cc1cnn(CC(C)NCc2cccnc2)c1 (stereo not given),8.13
9,Cc1cc(S(=O)(=O)N2CCC(N3CCC(O)C3)CC2)c(Cl)cc1Cl (stereo not given),55.73
10,COc1cccc(CC(=O)NC(C)c2nc3cccnc3n2C(C)C)c1 (stereo not given),74.83
11,Cc1ccnn1CCC(=O)N1CCN(C2CCc3ccccc3C2)CC1 (stereo not given),14.13
12,Cc1nccc(C(=O)N2CCCN(Cc3cnn(C(C)C)c3)CC2)n1,16.6
13,O=C(NCCCc1ccc(F)cc1)c1ccc(N2CCOCC2)cc1,-26.8
14,Cc1cnn(CC2CCCN2Cc2nc3ccccc3n2C)c1 (stereo not given),9.9
15,Cc1nc(C2CCCN2CC(=O)N2CCc3ccccc32)no1 (stereo not given),47.93
16,COc1cccc(CN2CCCC2c2c(C)nn(C)c2C)c1 (stereo not given),61.53
17,CC(CNC(=O)N1CCN(CC(F)F)CC1)Cc1cccs1 (stereo not given),-47.2
18,COc1ccc(C[C@H]2CN(C(=O)c3cnoc3)CC[C@@H]2OC)cc1,-36.05
19,CC(C)NC(=O)CNC(=O)N1CCc2c([nH]c3ccc(Cl)cc23)C1,43.4
20,CC(NC(=O)Cn1cc(-c2ccccc2)cn1)C1CC1 (stereo not given),35.65
21,CNC(=O)C1(c2cnccn2)CCCN1C(=O)c1ccn(C)n1 (stereo not given),43.89
22,NC(=O)c1nc(COc2ccc3c(c2)OCO3)no1,54.49
23,Cc1cc(NC(=O)CNC2CCc3ncnn3C2)no1 (stereo not given),8.42
24,Cc1cc(C)c2nc(CN3CCC(CN)CC3)cc(O)c2c1,51.19
25,CC(O)CN1CCC(CN(C)Cc2cc(F)cc3cccnc23)CC1 (stereo not given),-0.44
26,c1ccc2oc(N3CCC(c4nncn4C4CC4)CC3)nc2c1,15.02
27,COc1cccn(CC(=O)N(C)Cc2ccoc2)c1=O,-33.11

row,Compound,INHIBITION [%]
1,CSc1ccccc1-n1ccnc1-c1cn(C2CCNCC2)nn1,14.55
2,CN(C(=O)c1ccncc1)c1nnc(C2CCOC2)s1 (stereo not given),24.58
3,CC(=O)NCCNC(=O)c1nc(C2CC2)n(-c2ccccc2Cl)n1,-1.79
4,Cc1nc(C)n(CC2CN(CCOc3cccc(C#N)c3)CCO2)n1 (stereo not given),-5.15
5,c1cnn(CC2CN(Cc3ccc(-n4ccnc4)cc3)CCO2)c1 (stereo not given),53.03
6,CCN1CC2(CC1=O)CN(C(C)=O)CCN(C(=O)NC)C2 (stereo not given),-17.59
7,Cc1c(F)cccc1S(=O)(=O)NCCN,39.23
8,CCc1ncncc1C(=O)N1CCCN(Cc2ccc(C)cc2)CC1,-8.84
9,CC(C)c1nnc2n1CCN(C(=O)CN1Cc3ccccc3C1=O)C2,53.03
10,CCCNC(=O)c1nc2c(o1)CN(C(=O)CN(C)C)C2,-31.4
11,Cc1cnc2c(c1NCc1ccncc1)c(=O)n(C)c(=O)n2C,29.42
12,CCc1cnc(CNC(=O)NC2CC(C)(C)OC2(C)C)s1 (stereo not given),-1.45
13,CCc1noc(C2CCN(C(=O)CCn3nc(C)cc3C)CC2)n1,12.3
14,Cc1nc(C)n(CC2CN(CCOc3ccc(C#N)cc3)CCO2)n1 (stereo not given),50.05
15,COc1cc(Cl)c(NC(=O)NCCn2cccc2)cc1OC,-23.44
16,CC(C)=CCN1CCN(CCCc2ccccc2)[C@H]2CS(=O)(=O)C[C@H]21,7.29
17,COCc1cncc2c1CCN(Cc1ccccn1)C2,0.3
18,COc1cccn(Cc2nnc(-c3cccc(F)c3)o2)c1=O,25.02
19,O=C([C@H]1COC[C@H]2CN(C3CCOCC3)C[C@H]21)N1CCCO1,-17.39
20,CN(Cc1nc(CC2CC2)no1)CC1Cc2ccccc2O1 (stereo not given),44.37
21,CS(=O)(=O)NC1CCN(Cc2ccc(OCc3ccccn3)cc2)CC1,-15.64
22,Cc1cc(C)n(C2CCCN(C(=O)Cc3cccc(F)c3)C2)n1 (stereo not given),14.06
23,CN(Cc1cccnc1)C(=O)NC1CCN(Cc2ccccn2)CC1,-37.28
24,Cc1ncc(CNC(C)(C)CO)c2cc(C(=O)c3ccc(Br)cc3)oc12,61.06
25,COc1cc(C2(C(=O)NCCn3ccnc3)CCCC2)ccc1C,-64.32
26,CCC1(CO)CCN(C(=O)c2cc(COc3ccccc3F)[nH]n2)CC1,-64.06
27,CC(C)c1n[nH]c(C2CN(C(=O)CCc3cscn3)CCO2)n1 (stereo not given),53.33

row,Compound,INHIBITION [%]
1,COCC(=O)N1CCC(c2csc(NC(C)=O)n2)CC1,-2.2
2,CN(CC(=O)N1CCC(Oc2ccccc2)CC1)c1cnccn1,33.16
3,CN(C)c1nccc(N2CCO[C@H]3CN(Cc4ccco4)C[C@H]32)n1,28.14
4,COc1ccc(C(C)NCc2ccc(OC)c(OC)c2OC)cc1F (stereo not given),-6.67
5,CN1C(=O)[C@@H]2CC[C@H]1CN(c1ncnc3ccsc13)C2,14.82
6,OC1CCN(Cc2c(-c3ccco3)[nH]c3ncccc23)CC1,8.09
7,Cn1cc(CN2CCC(F)(F)C3(CCN(c4ncccn4)C3)C2)cn1 (stereo not given),11.54
8,O=C(NCCc1cccc(F)c1)NCC(O)c1cccc(F)c1 (stereo not given),-47.97
9,CCO[C@@H]1CO[C@@]2(CCCN(C(=O)c3ccc(OC)c(F)c3)C2)C1,-8.46
10,CCOCCN1CCCC1CS(N)(=O)=O (stereo not given),-7.76
11,Cc1nn(C)c(N2CCOCC2)c1CNC1CCN(C2CC2)CC1,24.65
12,CC(=O)N1CCC2(CC1)C(=O)N(CC1CC1)c1ccccc12,24.15
13,CC(C)c1n[nH]c(C2CN(CCCS(C)(=O)=O)CCO2)n1 (stereo not given),69.11
14,Cc1ccc(S(=O)(=O)NCC(C)C#N)cc1Br (stereo not given),4.88
15,O=C(CNC(=O)c1c(F)cccc1Cl)Nc1ccc(F)cn1,67.28
16,Cc1cc(-c2ccc(=O)n(C3CCN(S(=O)(=O)N(C)C)CC3)n2)c(C)o1,-34.37
17,COC(=O)c1ccc(NCc2csc(C)n2)cc1Cl,-37.11
18,CNC(=O)c1cn[nH]c1C1(C)CCCN(Cc2ccccn2)C1 (stereo not given),19.47
19,Cc1nc(CCNC(=O)NCc2ccc(N(C)C)nc2)cs1,-16.42
20,CCCS(=O)(=O)c1ccc(N2CCN(Cc3ccccc3)CC2)nn1,27.54
21,CC(C)OCCSCc1nnc(-c2cccc(F)c2)o1,55.39
22,CC(Cn1cc(Br)cn1)C(=O)Nc1ccc(Cl)cn1 (stereo not given),29.12
23,CN1[C@@H](C(=O)NCC2CC2)C[C@@H]2CN(Cc3ccoc3)C[C@@H]21,40.83
24,CC(C)Oc1ccc(C(=O)N2CCCC2c2cnn(C)c2)cn1 (stereo not given),15.13
